Experimental data: the supplement of paper PMC10981050
Values joined by “and” are separate entries in the source; they are usually repeats but may differ in a detail not shown here. Equal entries are not always repeated. Structures can show the parent of a compound that is named as a salt.

What was measured:
Experiment in all cases: cell viability relative to vehicle control; higher = less cytotoxic
Conditions in all cases: 10 µM
K562 = tested on: K562
Procedure, shortened: (§1)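 Mutant clones made by CRISPR editing and their isogenic wild-type counterparts, from four leukaemia lines, were exposed to a single 10 µM dose of each library compound for 48 h. The supernatant was then removed and CellTiter-Glo luminescence was read. Viability was reported as percent of the on-plate vehicle control.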

MARIMO = tested on: MARIMO
Procedure, shortened: as §1

MOLM14 = tested on: MOLM14
Procedure, shortened: as §1

OCI-AML2 = tested on: OCI-AML2
Procedure, shortened: as §1

Structure (SMILES) | cell viability (K562; SRSF2 genotype: SRSF2 P95H/wt) | cell viability (K562; SRSF2 genotype: SRSF2 wt/wt) [%] | cell viability (MARIMO; SRSF2 genotype: SRSF2 P95H/wt) [%] | cell viability (MARIMO; SRSF2 genotype: SRSF2 wt/wt) [%] | cell viability (MOLM14; SRSF2 genotype: SRSF2 P95H/wt) [%] | cell viability (MOLM14; SRSF2 genotype: SRSF2 wt/wt) [%] | cell viability (OCI-AML2; SRSF2 genotype: P95H/wt) [%] | cell viability (OCI-AML2; SRSF2 genotype: wt/wt) [%]
C[C@]12CC[C@H](O)C[C@@H]1CC[C@@H]1[C@@H]2CC[C@]2(C)C(=O)CC[C@@H]12 | 94.7% and 104% | 104 | 98.9 | 108 | 98.5 | 107 | 106 | 97.3
CC(C)C1=CC(=O)[C@@](C)(C2[C@H](O)C[C@@]3(C)[C@@H]4CC=C5[C@@H](CC[C@@H](OC6OCC(O)C(O)C6OC6OC(C)C(O)C(O)C6O)C5(C)C)[C@]4(C)C(=O)C[C@]23C)O1 (some centres not stated) [Picfeltarraenin IA] | 95.9% and 96.6% | 89.6 | 92.2 | 92.5 | 89.7 | 93.2 | 94.3 | 101
COc1c(C)c(O)cc2[o+]c(-c3ccccc3)ccc12.[O-][Cl+3]([O-])([O-])[O-] [Dracohodin perochlorate] | 80.8% and 78.3% | 77.4 | 80.1 | 86.8 | 80.1 | 82.3 | 83.6 | 84.1
COC1=C[C@@H]2[C@@H]3Cc4ccc(OC)c(O)c4[C@]2(CCN3C)CC1=O [Sinomenine hydrochloride] | 104% and 105% | 97.9 | 102 | 101 | 98.5 | 101 | 103 | 109
CC[C@@H]1CN2CC[C@@]3(C(=O)Nc4ccccc43)[C@@H]2C[C@@H]1/C(=C\OC)C(=O)OC [Corynoxine] | 95.5% and 98.3% | 97.9 | 75.2 | 69.5 | 77.1 | 82.5 | 92.9 | 79.2
CC(=O)OC(C)(C)/C=C/C(=O)[C@](C)(O)[C@H]1[C@H](O)C[C@@]2(C)[C@@H]3CC=C4[C@H](C[C@H](O)C(=O)C4(C)C)[C@]3(C)C(=O)C[C@]12C [Cucurbitacin B] | 19.7% and 26.4% | 28.1 | 8.8 | 16.8 | 0.7 | 0.57 | 0.29 | 3.38
CCN1C[C@]2(COC)CC[C@H](OC)[C@]34C1[C@H]([C@H](OC)[C@H]23)[C@@]1(OC(C)=O)C[C@H](OC)[C@@]2(O)C[C@@H]4[C@@H]1[C@H]2OC(=O)c1ccc(OC)cc1 [Crassicauline A] | 93.2% and 89.8% | 87.5 | 84.4 | 93.3 | 91.8 | 90.6 | 87.7 | 100
CN1c2ccccc2C(NCCCCCCC(=O)O)c2ccc(Cl)cc2S1(=O)=O (configuration not stated) [Tianeptine sodium] | 99.4% and 97.1% | 97.6 | 106 | 108 | 107 | 101 | 98.4 | 111
COc1cc2c3c(c1OC)-c1ccccc1C[C@H]3N(C)CC2 [Nuciferine] | 102% and 108% | 102 | 102 | 108 | 102 | 104 | 96.3 | 106
C[N+]1(C)[C@@H]2C[C@@H](OC(=O)[C@H](CO)c3ccccc3)C[C@H]1[C@@H]1O[C@@H]12 [Methscopolamine (Pamine)] | 97.7% and 84.7% | 82.5 | 79.5 | 87.8 | 82.4 | 84.1 | 83.2 | 84.8
CC(=O)O[C@H]1CC[C@H]2[C@@H]3CCC4=CC(=O)CCC4=C3C=C[C@]12C [Trenbolone acetate] | 98.4% and 111% | 98.9 | 87.2 | 96 | 83 | 102 | 114 | 101
CN1C(=O)COc2c(C(=O)NC3CN4CCC3CC4)cc(Cl)cc21 (configuration not stated) [Azasetron HCl] | 96.6% and 91.5% | 94.9 | 92.8 | 98.7 | 90.5 | 97.3 | 95.9 | 94.7
COP(=O)(OC)SCn1c(=O)oc2cc(Cl)cnc21 [Azamethiphos] | 55.4% and 71.8% | 78.9 | 48.4 | 58.3 | 93.3 | 107 | 110 | 106
CCC12C=CCN3CC[C@@]4(c5ccc(OC)cc5N(C)[C@H]4[C@@](O)(C(=O)OC)[C@@H]1OC(C)=O)[C@@H]32 (some centres not stated) [Vindoline] | 96.8% and 99.8% | 99.4 | 101 | 107 | 105 | 105 | 103 | 116
CN(C)Cc1c[nH]c2ccccc12 [Gramine] | 101% | 100 | 102 | 102 | 99.6 | 100 | 102 | 98.9
C=C1CC[C@H]2[C@@H](C=C(C)C(=O)[C@@]3(O)C[C@H](C)[C@H](O)[C@@H]3[C@H]1O)C2(C)C [Lathyrol] | 94.9% and 95.9% | 96.9 | 92.5 | 102 | 97.1 | 96.8 | 105 | 99
OC(c1ccccc1)(c1ccccc1)C1CCNCC1 [Azacyclonol] | 93.7% and 92.3% | 95.1 | 85.4 | 94.4 | 94.7 | 97.8 | 89 | 94.5
COc1cc(-n2c(=S)[nH]c3ccccc3c2=O)c(Cl)cc1Cl [Mdivi-1] | 91.9% and 96.6% | 94.2 | 90.7 | 95.2 | 91 | 102 | 109 | 116
O=C(O)C(=O)c1cn(Cc2ccccc2)c2ccc(-c3ccc(OC(F)(F)F)cc3)cc12 [Tiplaxtinin (PAI-039)] | 84.4% and 88.9% | 90.3 | 92.3 | 101 | 90.9 | 93.8 | 97.4 | 103
CC1=C[C@@H]2C(=O)[C@]3(C=C(C)[C@H](O)[C@@]3(O)[C@@H]1O)[C@H](C)C[C@@H]1[C@H]2C1(C)C [20-Deoxyingenol] | 79.4% and 65.6% | 65.1 | 76.2 | 100 | 39.8 | 14.8 | 18.2 | 52

Structure (SMILES) | cell viability (K562; SRSF2 genotype: SRSF2 P95H/wt) | cell viability (K562; SRSF2 genotype: SRSF2 wt/wt) [%] | cell viability (MARIMO; SRSF2 genotype: SRSF2 P95H/wt) [%] | cell viability (MARIMO; SRSF2 genotype: SRSF2 wt/wt) [%] | cell viability (MOLM14; SRSF2 genotype: SRSF2 P95H/wt) [%] | cell viability (MOLM14; SRSF2 genotype: SRSF2 wt/wt) [%] | cell viability (OCI-AML2; SRSF2 genotype: P95H/wt) [%] | cell viability (OCI-AML2; SRSF2 genotype: wt/wt) [%]
C=C[C@]12CN(C)[C@@H]3[C@H]4CO[C@H](C[C@H]41)[C@]1(C(=O)Nc4ccccc41)[C@@H]32 [Gelsemine] | 91.8% and 88.5% | 87.9 | 87.9 | 97.5 | 96 | 90 | 90.1 | 90
CC(C)N(CCNC(=O)CN1CCCC1=O)C(C)C [Pramiracetam] | 96.6% and 106% | 104 | 98.4 | 111 | 107 | 102 | 98.1 | 105
NCC(O)c1ccc(O)cc1 (racemic) [(+,-)-Octopamine HCl] | 91.4% and 95.7% | 97.6 | 96.5 | 96.5 | 99.5 | 96.8 | 93.1 | 97.3
COc1cc2c(cc1O)CC1NCCc3cc(OC)c(O)c-2c31 (configuration not stated) [Norisoboldine] | 108% and 103% | 105 | 93.1 | 90.2 | 99.3 | 103 | 103 | 99.1
COC(=O)C[C@](O)(CCC(C)(C)O)C(=O)O[C@@H]1C(OC)=C[C@]23CCCN2CCc2cc4c(cc2[C@H]13)OCO4 [Harringtonine] | 12.3% and 17.8% | 20.6 | 8.47 | 4.47 | 2.72 | 1 | 5.78 | 10.9
CC[C@H]1[C@@H]2C[C@H]3[C@@H]4N(C)c5ccccc5[C@]45C[C@@H]([C@@H]2[C@H]5O)N3[C@@H]1O [Ajmaline] | 95.7% and 94% | 98.5 | 90.6 | 96.2 | 94.6 | 98.4 | 93.9 | 97.9
C[C@]12CCC(=O)C[C@@H]1CC[C@@H]1[C@@H]2CC[C@]2(C)[C@@H](O)CC[C@@H]12 [Dihydrotestosterone (DHT)] | 97% and 97.8% | 97.7 | 95.3 | 109 | 93.9 | 102 | 96.5 | 101
O=C(O)C(=O)CBr [Bromopyruvic acid] | 99.8% and 89.6% | 90.3 | 90 | 97.8 | 91.6 | 94.7 | 94.7 | 93.9
O=C(C[S+]([O-])C(c1ccccc1)c1ccccc1)NO (configuration not stated) [Adrafinil] | 95.6% and 94.3% | 103 | 92.9 | 96.4 | 95.3 | 102 | 91.8 | 110
Cc1cccc(C)c1NC(=O)CN1CCCC1=O [Nefiracetam (Translon)] | 108% and 104% | 107 | 109 | 107 | 105 | 100 | 103 | 110
CCN1C[C@]2(COC)CC[C@H](OC)[C@]34C1[C@H](C[C@H]23)[C@@]1(O)C[C@H](OC)[C@H]2C[C@@H]4[C@@H]1[C@H]2O [Talatisamine] | 110% and 104% | 108 | 104 | 108 | 105 | 106 | 101 | 107
CC(=O)O[C@@H]1[C@H]2[C@@H](OC(=O)Cc3ccccc3)[C@@H](C)C[C@]2(OC(C)=O)C(=O)/C(C)=C/[C@@H]2[C@H](CC[C@]13CO3)C2(C)C [Euphorbia factor L1] | 105% and 96.6% | 100 | 89.8 | 102 | 102 | 104 | 95.9 | 105
O=C1C2CCN(CC2)C1(CO)CO | 74.5% and 85.5% | 73.3 | 83.6 | 73.8 | 34.1 | 41.8 | 56.2 | 47
CC(=O)O[C@H]1C[C@@H]2CC[C@@H]3[C@H](CC[C@@]4(C)[C@H]3C[C@H]([N+]3(C)CCCCC3)[C@@H]4OC(C)=O)[C@@]2(C)C[C@@H]1[N+]1(C)CCCCC1 [Pancuronium dibromide] | 101% and 96.7% | 91.6 | 96 | 99.3 | 103 | 102 | 97.4 | 101
CC(C)=CCC[C@]1(C)C=Cc2c(O)c3c(c(CC=C(C)C)c2O1)O[C@]12C(=C[C@@H]4C[C@H]1C(C)(C)O[C@@]2(C/C=C(/C)C(=O)O)C4=O)C3=O [Gambogic Acid] | 1.29% and 0.59% | 0.98 | 0.39 | 0.5 | 0.42 | 0.51 | 0.38 | 0.45
CCC(COC(=O)c1cc(OC)c(OC)c(OC)c1)(c1ccccc1)N(C)C (configuration not stated) [Trimebutine] | 94.7% and 99.7% | 97.2 | 87.4 | 109 | 97.9 | 104 | 92.5 | 97.8
CN(C)[C@@H]1C(=O)C(C(N)=O)=C(O)[C@@]2(O)C(=O)C3=C(O)c4c(O)cccc4[C@@](C)(O)[C@H]3[C@H](O)[C@@H]12 [Oxytetracycline dihydrate] | 98.3% and 102% | 101 | 104 | 100 | 97.6 | 103 | 103 | 92.6
CN(C)CCc1ccc(O)cc1 [Hordenine] | 104% and 106% | 103 | 108 | 106 | 101 | 109 | 107 | 94.8
N[C@@H]1C[C@H]1c1ccccc1 [Tranylcypromine (2-PCPA) HCl] | 109% and 112% | 115 | 98 | 107 | 97.7 | 97.5 | 94.1 | 85
